Assay results: PubChem BioAssay (NCI)
Several values for one entry are separate records, joined by “and”; a condition that tells them apart may be missing. Equal values may be shown once. About 83,000 compounds went through this panel and 20% of them were active in at least one assay; those are over-represented in the sample as a whole.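 Testing used 96-well plates and a 48-hour single-concentration exposure. Example: -40 means 40% of the starting cells died.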 Activity calls are given as the source filed them. The calls were made as follows: active = growth percent below 10; inactive = the rest.

What was measured:
Assay in all cases: NCI-60 one-dose screen, 48 h (100 = growth as untreated, 0 = no growth, -100 = all killed)
SK-MEL-2 melanoma = tested on: SK-MEL-2 melanoma
EKVX NSCLC = settings: 10 µM unless noted
SN12C renal = tested on: SN12C renal
UO-31 renal = tested on: UO-31 renal
TK-10 renal = tested on: TK-10 renal
ACHN renal = tested on: ACHN renal
CAKI-1 renal = tested on: CAKI-1 renal
A498 renal = tested on: A498 renal
CCRF-CEM leukemia = settings: 10 µM unless noted
MOLT-4 leukemia = tested on: MOLT-4 leukemia

Measured: growth

CC1(C)CC([P+](c2ccccc2)(c2ccccc2)c2ccccc2)=NN1
inactive: EKVX NSCLC 67.4% | SN12C renal; 10 µM unless noted 30.4% | UO-31 renal; 10 µM unless noted 67.8% | TK-10 renal; 10 µM unless noted 56.4% | ACHN renal; 10 µM unless noted 88.1% | CAKI-1 renal; 10 µM unless noted 90.1% | A498 renal; 10 µM unless noted 92% | CCRF-CEM leukemia 41.3% | MOLT-4 leukemia; 10 µM unless noted 21%
active: SK-MEL-2 melanoma; 10 µM unless noted -19.2%

CCN1/C(=C\c2cc[n+](CC)c3ccccc23)C=Cc2ccccc21
inactive: EKVX NSCLC 15.8% | UO-31 renal; 10 µM unless noted 11.4% | TK-10 renal; 10 µM unless noted 22.3% | ACHN renal; 10 µM unless noted 15.2% | CAKI-1 renal; 10 µM unless noted 53.9% | CCRF-CEM leukemia 28.1% | MOLT-4 leukemia; 10 µM unless noted 13.2%
active: SK-MEL-2 melanoma; 10 µM unless noted 0.604% | SN12C renal; 10 µM unless noted 8.57% | A498 renal; 10 µM unless noted -20.2%

COc1ccccc1OC(=O)Oc1ccccc1OC
inactive: SK-MEL-2 melanoma; 10 µM unless noted 115% and 91.6% | EKVX NSCLC 118% and 97% | SN12C renal; 10 µM unless noted 105% and 95.8% | UO-31 renal; 10 µM unless noted 78.2% and 93.9% | TK-10 renal; 10 µM unless noted 104% and 98% | ACHN renal; 10 µM unless noted 108% and 104% | CAKI-1 renal; 10 µM unless noted 97.9% | A498 renal; 10 µM unless noted 108% and 103% | CCRF-CEM leukemia 101% and 83.6% | MOLT-4 leukemia; 10 µM unless noted 93.9% and 92%

COC(=O)c1nc(=S)[nH]c(C(=O)OC)c1C(=O)c1ccccn1
inactive: SK-MEL-2 melanoma; 10 µM unless noted 24.9% | EKVX NSCLC 34.9% | SN12C renal; 10 µM unless noted 39.1% | UO-31 renal; 10 µM unless noted 11.7% | TK-10 renal; 10 µM unless noted 47.6% | ACHN renal; 10 µM unless noted 10.2% | CAKI-1 renal; 10 µM unless noted 15% | A498 renal; 10 µM unless noted 145% | CCRF-CEM leukemia 10.7%
active: MOLT-4 leukemia; 10 µM unless noted 2.29%

COc1ccc(-c2cscc2N)cc1
inactive: SK-MEL-2 melanoma; 10 µM 95.1% | SK-MEL-2 melanoma; 100 µM 24.6% | EKVX NSCLC 51.4% [100 µM] | SN12C renal; 10 µM 71.2% | SN12C renal; 100 µM 55.1% | UO-31 renal; 10 µM 78% | UO-31 renal; 100 µM 27% | TK-10 renal; 10 µM 101% | TK-10 renal; 100 µM 74.4% | ACHN renal; 10 µM 54.7% | ACHN renal; 100 µM 40.7% | CAKI-1 renal; 10 µM 70.9% | CAKI-1 renal; 100 µM 29.2% | A498 renal; 10 µM 83.3% | A498 renal; 100 µM 80.6% | CCRF-CEM leukemia 31.3% [100 µM] | MOLT-4 leukemia; 10 µM 66.4% | MOLT-4 leukemia; 100 µM 38.6%
